Bioassay records: PubChem, several laboratories
MITF TRPM1 inh – inhibitors of MITF-dependent TRPM1 promoter reporter, primary screen, cell-based, SK-MEL-5, single point, luciferase | SK-MEL-5 TRPM1 promoter luciferase, 24 h | inhibition, % at 12.5 µM | actives 0.83% (n = 330,000) | AID 488899, 2010;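 active means mean inhibition across replicates of 60% or more, whatever share of single replicates reaches that level; inconclusive means some that reach 60%, reason not given; inactive means mean inhibition across replicates below 60%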
Shn3 inh set2 – reduction of Shn3 3'UTR firefly luciferase signal, primary screen, Schnurri-3 inhibitor project, cell-based, Clone20 osteoblasts, set 2; AID 588674, 2011; actives 0.52% (n = 360,000); Clone20 osteoblast Shn3 3'UTR firefly luciferase, 24 h; inhibition, % at 12.5 µM;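 active means mean inhibition of at least 75% with every replicate also reaching 75%; inconclusive means mean inhibition at least 75% but some replicate below; inactive means mean inhibition below 75%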
Peg3 prom inh – Peg3 promoter-driven luciferase inhibitors, primary screen, cell-based, HeLa, luciferase luminescence; HeLa PEG-Prom luciferase reporter, overnight; inhibition, % at 20 µM; actives 1.7% (n = 360,000); AID 588405, 2011;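 active means inhibition of at least 50% at 20 µM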
EBV LMP1 NFkB – EBV LMP1-driven NF-kappaB luciferase reporter inhibitors, primary screen, cell-based, luminescence, single point. actives 0.69% (n = 350,000). LMP1-induced NF-kappaB luciferase reporter cells. inhibition, % at 12.5 µM; in the data active means inhibition above about 41%; inconclusive means no clear call, values can overlap the other calls
TROY signal inh – inhibitors of TROY-driven NF-kB signaling, primary screen, Q293 LMP1-TROYcd cells, NF-kB luciferase, uHTS | inhibition, % at 10 µM | Q293 LMP1-TROYcd NF-kB luciferase reporter, 4 h | actives 0.98% (n = 360,000);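 active means compounds whose plate-normalised and pattern-corrected inhibition of the luciferase reporter signal at the single screening dose is 50% or more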
TWEAK Fn14 block – inhibitors of TWEAK-Fn14 signaling, primary screen, luciferase reporter cells, uHTS. TWEAK-stimulated Fn14 reporter cells, luciferase luminescence, 8 h. inhibition, % at 10 µM. actives 2% (n = 360,000); in the data active means inhibition above about 50%
Of the large screens only hits and unclear results are named; the others gave an inactive call. Shown are actives, neighbours in structure and some others; about 4.1% of the full set was active somewhere.

CC/C(=C\C1CCCCC1)C(NP(=O)(c1ccccc1)c1ccccc1)c1ccccc1 (centres undefined)	Peg3 prom inh 59.2
CC(=O)Nc1ccc(S(=O)(=O)NCCC(=O)NCc2ccncc2)cc1	none
O=C(CNc1ccc2ccccc2c1)N/N=C/c1ccc(C(=O)O)cc1	TWEAK Fn14 block 53
Cc1nc2ccccc2c2c1CC(C(C)(Cl)Br)O2 (centres undefined)	Shn3 inh set2 90.3
O=C1N(c2ccccc2C(F)(F)F)O[C@]1(c1ccccc1)C1CCCCC1	Peg3 prom inh 65
COc1ccc(/C=C2\Sc3ccc(C(=O)N4CCN(Cc5ccccc5)CC4)cc3N(C)C2=O)cc1OC	TROY signal inh 56, TWEAK Fn14 block 84
O=C(O)c1ccc(-c2ccc(/C=N/Nc3ccc([N+](=O)[O-])cc3)o2)cc1	none
Cc1cc(C)n2c(=O)c3ccc(Cl)cc3nc2c1C#N	none
CCNC(=O)NC(=O)C(C)OC(=O)CCCSc1nc2ccccc2s1 (centres undefined)	TWEAK Fn14 block 59
NC(N)=Nc1nc(-c2ccccc2)c2cc(F)ccc2n1	Peg3 prom inh 88
Cc1c(/C=N/NC(=O)c2ccccc2O)c2ccccn2c1C(=O)c1ccc(F)cc1	TROY signal inh 51, TWEAK Fn14 block 66
O=C(COC(=O)c1ccc2c(c1)OCO2)NC1CCCCC1	none
COc1ccc(CCC(=O)NCc2cn3ccccc3n2)cc1	none (no result: Shn3 inh set2)
CC(C)OP(=O)(c1ccc(N(C)C)cc1)C(O)c1ccc(N(C)C)cc1 (centres undefined)	none
Cc1oc(-c2ccccc2)nc1CSc1nc2c(c(=O)[nH]1)CCC2	none
CCCC(=O)Nc1ccc(-c2csc(N/N=C\c3ccncc3)n2)cc1	Peg3 prom inh 68.0
O=C(c1cn(-c2ccccc2)nc1-c1ccccc1)n1nnc2ccccc21	none
CC(C)C(=O)Nc1ncc(Cc2ccccc2Cl)s1	none
O=C(c1ccccc1)c1ccc(OCCCCN2CCCCC2)cc1	TWEAK Fn14 block 70
COc1ccc(C(CC(=O)N2CCOCC2)C(C)C)cc1 (centres undefined)	TWEAK Fn14 block 80
Cc1ccc(-c2cc3nc4c(c(=O)n3[nH]2)CCCC4)cc1	TWEAK Fn14 block 62
CCCCc1ccc(NC(=O)CSC2=NN3CCCC(=O)N=C3S2)cc1	none
OC(CNCCc1ccc(C(F)(F)F)cc1)COc1cccc2ccccc12 (centres undefined)	Peg3 prom inh 90
CCN(CCNCC(O)COc1ccccc1C(C)C)c1cccc(C)c1 (centres undefined)	Peg3 prom inh 93.4
O=C(NCc1cccs1)C1CC(=O)N(Cc2ccccc2)C1 (centres undefined)	none
O=C(Cc1cccs1)N/N=C/C(Br)=C/c1ccccc1	none
O=C(O)c1ccc(C(=O)C(=O)c2ccccc2)cc1	none
CC(C)Nc1nc(Nc2ccccc2Cl)c2sccc2n1	TWEAK Fn14 block 64.5 (no result: MITF TRPM1 inh, EBV LMP1 NFkB)
CC[C@@H](NCCCn1cnc2c(SC)ncnc21)c1ccccc1	none (no result: MITF TRPM1 inh)
COC(=O)c1ccc(CNC(=O)c2ccc3c(c2)OCCO3)cc1	TWEAK Fn14 block 79
CCCCn1c(N)c(N(CCOC)C(=O)C2CCN(S(=O)(=O)c3ccccc3)CC2)c(=O)[nH]c1=O	none
c1ccc(CNc2nc(NCCOc3ccccc3)c3sccc3n2)cc1	none (no result: MITF TRPM1 inh, EBV LMP1 NFkB)
O=C(Nc1ccc2c(c1)OCCO2)c1cccc2nc3ccccc3nc12	MITF TRPM1 inh 73
CC(Nc1cccc2ccccc12)C(=O)N/N=C/c1ccc([N+](=O)[O-])cc1 (centres undefined)	TWEAK Fn14 block 100
O=C(COC(=O)c1ccccn1)c1ccc([N+](=O)[O-])cc1	TWEAK Fn14 block 67
O=C(NCc1cccs1)c1ccc(CS(=O)Cc2cccc(Cl)c2)o1 (centres undefined)	none
